# Compounds without any hit were thinned out: in the full panel of roughly 79,000, 15% have a hit. Unmarked numbers belong to inactive results. The source made the active and inactive calls. Cut-off read from the data, not from the text of the source: active = growth inhibition above about 70%; inactive = the rest.
# Test: NCI Yeast Anticancer Drug Screen. Data for the sgs1 mgt1 strain (AID 161);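 note: 0% = growth of cultures given vehicle only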
# Details: S. cerevisiae sgs1 mgt1 strain, at 50.0 µM, hits give high values
# Method in brief: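 Read-out: growth inhibition vs vehicle controls. Cells: mutant yeast strain deficient in DNA damage repair.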
row,Compound,growth inhibition [%]
1,O=C(c1ccccc1)c1ccccc1NCC(O)COc1cccc2ccccc12 (stereo not drawn),-21.9
2,O=C(CCN1CCC2CCC(C2)C1)c1ccc(Cl)cc1 (stereo not drawn),46.5
3,O=C(O)c1cc(O)c(C(=O)O)cc1O,-18.6
4,CCOC(=O)c1[nH]n(-c2ccccc2)c(=O)c1C=NC(=S)c1cccnc1,-29.2
5,CCCCSc1nc(NCC)nc(NCC)n1,67
6,CC(C)C(NC(=O)C1CCCN1)P(=O)(O)O (stereo not drawn),4.55
7,COc1cc(OC)c2c(c1)OC(c1ccccc1)CC2=O (stereo not drawn),-18.2
8,CCC(CC)(CO)CO,-4.3

# Test: NCI Yeast Anticancer Drug Screen. Data for the cln2 rad14 strain (AID 165);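 note: 0% = growth equal to vehicle treated cultures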
# Details: S. cerevisiae cln2 rad14 strain, at 50.0 µM, hits give high values
# Method in brief: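 Each compound was tested on cln2 rad14 yeast. Inhibition of growth was calculated against vehicle-exposed controls.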
row,Compound,growth inhibition
1,CCOC(=O)C(CC)(C(=O)OCC)C(C)CC (stereo not drawn),-5.9%
2,Cc1ccc(S(=O)(=O)C(CCC(=O)c2ccccc2)(CCC(=O)c2ccccc2)[N+](=O)[O-])cc1,-26%
3,CCC[CH2][Sn]([CH2]CCC)([O]C(=O)c1cccc(F)c1F)[O][Sn]([CH2]CCC)([CH2]CCC)[O]C(=O)c1cccc(F)c1F,88.5% (active)
4,O=C1c2ccccc2C2(O)NC(=S)N(c3ccccc3)C12O (stereo not drawn),15.4%
5,NC(C(=O)O)C(F)(F)C(=O)O (stereo not drawn),-33.1%
6,CC1=C(C)Cc2c(-c3ccccc3)oc(-c3ccccc3)c2C1,25.8%
7,O=C(O)c1ccc2c([N+](=O)[O-])cccc2n1,-44%
8,O=[N+]([O-])c1ccc(Oc2cccc3ccccc23)c([N+](=O)[O-])c1,-82.5%
9,CCOc1ncnc2ccc(Cl)cc12,-18.1%
10,CN(C)c1nc(NN)c2c(-c3ccccc3)c(-c3ccccc3)oc2n1,9.35%
11,CCOC(=O)NCc1cccc2ccccc12,-89.4%
12,NNC(=O)c1cccc(C(=O)NN)n1,5.85%
13,Cc1cccc(N=NC2Sc3nc4ccccc4n3C2=O)c1 (stereo not drawn),-9.25%
14,O=C(/C=C/c1ccc(O)c(O)c1)c1ccc(O)cc1O,4.05%
15,CCCCCCCCCCCCCC(=O)Oc1ccc([N+](=O)[O-])cc1,11.2%
16,COc1ccc(-c2nnc(-c3ccc(OC)cc3)nn2)cc1,-11.8%
17,[O-][n+]1c2ccc(Cl)cc2nc2ccc(Cl)cc21,-27.4%
18,CN1C(=O)CC2(C)c3cc(O)ccc3N(C)C12 (stereo not drawn),64.3%
19,CN1NC(c2ccccc2)=NN=C1c1ccccc1,0.75%
20,Cc1ccc(C2(O)c3ccccc3N=NN2C)cc1 (stereo not drawn),-16.8%

row,Compound,growth inhibition
1,Nc1ncnc(N)c1NC(=O)c1ccccc1,-21.4%
2,S=C(/C=C1\SC(=Nc2ccccc2)C(=Nc2ccccc2)N1c1ccccc1)Nc1ccccc1,-4.1%
3,CNc1ccccc1C(=O)N/N=C/c1cccc([N+](=O)[O-])c1,-8.6%
4,CCCCCCCCSc1nc(Nc2cc(C(C)(C)C)c(O)c(C(C)(C)C)c2)nc(SCCCCCCCC)n1,34.1%
5,Nc1cc(=O)c2n[nH]nc2[nH]1,-21.6%
6,CCCCCCCCCCCCCCCCCC[N+](C)(C)Cc1c(Cl)c(Cl)c(Cl)c(Cl)c1Cl,-18.9%
7,CCNC(=O)NCC,-29.2%
8,COc1ccccc1C(=O)C(CN(C)C)CN(C)C,15.3%
9,O=C1C=C(N2CCCC2)CC1,-43%
10,COC(=O)C1C(C(=O)OC)C(C(=O)OC)C1C(=O)OC (stereo not drawn),9.5%
11,O=C(SCCN1CCCC1)C(O)(c1ccccc1)C1CCCC1 (stereo not drawn),-7.95%
12,CC(=O)C1=CCC2[C@H]3CC=C4C[C@H](O)CC[C@@]4(C)C3CC[C@@]12C (stereo partly drawn),17.9%
13,O=C(c1ccccc1)c1ccccc1NCC(O)COc1cccc2ccccc12 (stereo not drawn),-13.8%
14,O=C(CCN1CCC2CCC(C2)C1)c1ccc(Cl)cc1 (stereo not drawn),-4%
15,O=C(O)c1cc(O)c(C(=O)O)cc1O,-15.2%
16,CCOC(=O)c1[nH]n(-c2ccccc2)c(=O)c1C=NC(=S)c1cccnc1,20.2%
17,CCCCSc1nc(NCC)nc(NCC)n1,27.1%
18,CC(C)C(NC(=O)C1CCCN1)P(=O)(O)O (stereo not drawn),-10.8%
19,COc1cc(OC)c2c(c1)OC(c1ccccc1)CC2=O (stereo not drawn),2.25%
20,CCC(CC)(CO)CO,16.1%

# Test: NCI Yeast Anticancer Drug Screen. Data for the bub3 strain (AID 167)
# Details: S. cerevisiae bub3 mutant strain, at 50.0 µM, hits give high values
# Method in brief: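 Whole-cell yeast assay. The mutant strain was incubated with compounds, and growth inhibition was determined by comparison with vehicle-treated cells.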
row,Compound,growth inhibition
1,CCOC(=O)C(CC)(C(=O)OCC)C(C)CC (stereo not drawn),-7.55%
2,Cc1ccc(S(=O)(=O)C(CCC(=O)c2ccccc2)(CCC(=O)c2ccccc2)[N+](=O)[O-])cc1,-1.5%
3,CCC[CH2][Sn]([CH2]CCC)([O]C(=O)c1cccc(F)c1F)[O][Sn]([CH2]CCC)([CH2]CCC)[O]C(=O)c1cccc(F)c1F,90% (active)
4,O=C1c2ccccc2C2(O)NC(=S)N(c3ccccc3)C12O (stereo not drawn),6.2%
5,NC(C(=O)O)C(F)(F)C(=O)O (stereo not drawn),-7.3%
6,CC1=C(C)Cc2c(-c3ccccc3)oc(-c3ccccc3)c2C1,-7.95%
7,O=C(O)c1ccc2c([N+](=O)[O-])cccc2n1,1.15%
8,O=[N+]([O-])c1ccc(Oc2cccc3ccccc23)c([N+](=O)[O-])c1,29.1%
9,CCOc1ncnc2ccc(Cl)cc12,0.65%
10,CN(C)c1nc(NN)c2c(-c3ccccc3)c(-c3ccccc3)oc2n1,20.2%
11,CCOC(=O)NCc1cccc2ccccc12,10.7%
12,NNC(=O)c1cccc(C(=O)NN)n1,31.1%
13,Cc1cccc(N=NC2Sc3nc4ccccc4n3C2=O)c1 (stereo not drawn),2.25%
14,O=C(/C=C/c1ccc(O)c(O)c1)c1ccc(O)cc1O,-40.6%
15,CCCCCCCCCCCCCC(=O)Oc1ccc([N+](=O)[O-])cc1,-9.2%
16,COc1ccc(-c2nnc(-c3ccc(OC)cc3)nn2)cc1,4.2%
17,[O-][n+]1c2ccc(Cl)cc2nc2ccc(Cl)cc21,1.45%
18,CN1C(=O)CC2(C)c3cc(O)ccc3N(C)C12 (stereo not drawn),32.6%
19,CN1NC(c2ccccc2)=NN=C1c1ccccc1,15.8%
20,Cc1ccc(C2(O)c3ccccc3N=NN2C)cc1 (stereo not drawn),14%

row,Compound,growth inhibition
1,Nc1ncnc(N)c1NC(=O)c1ccccc1,3.25%
2,S=C(/C=C1\SC(=Nc2ccccc2)C(=Nc2ccccc2)N1c1ccccc1)Nc1ccccc1,10.3%
3,CNc1ccccc1C(=O)N/N=C/c1cccc([N+](=O)[O-])c1,32.5%
4,CCCCCCCCSc1nc(Nc2cc(C(C)(C)C)c(O)c(C(C)(C)C)c2)nc(SCCCCCCCC)n1,-0.9%
5,Nc1cc(=O)c2n[nH]nc2[nH]1,-14.3%
6,CCCCCCCCCCCCCCCCCC[N+](C)(C)Cc1c(Cl)c(Cl)c(Cl)c(Cl)c1Cl,24.6%
7,CCNC(=O)NCC,-2%
8,COc1ccccc1C(=O)C(CN(C)C)CN(C)C,-23.3%
9,O=C1C=C(N2CCCC2)CC1,-17.1%
10,COC(=O)C1C(C(=O)OC)C(C(=O)OC)C1C(=O)OC (stereo not drawn),1.4%
11,O=C(SCCN1CCCC1)C(O)(c1ccccc1)C1CCCC1 (stereo not drawn),-2.35%
12,CC(=O)C1=CCC2[C@H]3CC=C4C[C@H](O)CC[C@@]4(C)C3CC[C@@]12C (stereo partly drawn),58.6%
13,O=C(c1ccccc1)c1ccccc1NCC(O)COc1cccc2ccccc12 (stereo not drawn),5.55%
14,O=C(CCN1CCC2CCC(C2)C1)c1ccc(Cl)cc1 (stereo not drawn),21.3%
15,O=C(O)c1cc(O)c(C(=O)O)cc1O,-3.25%
16,CCOC(=O)c1[nH]n(-c2ccccc2)c(=O)c1C=NC(=S)c1cccnc1,-24.9%
17,CCCCSc1nc(NCC)nc(NCC)n1,40.5%
18,CC(C)C(NC(=O)C1CCCN1)P(=O)(O)O (stereo not drawn),5%
19,COc1cc(OC)c2c(c1)OC(c1ccccc1)CC2=O (stereo not drawn),13.8%
20,CCC(CC)(CO)CO,-0.55%
